From ChEMBL document CHEMBL4513216, “Probing the Open Global Health Chemical Diversity Library for Multistage-Active Starting Points for Next-Generation Antimalarials” (ACS Infect Dis, 2020) come the findings set out here.

The campaign covered roughly 69,000 compounds. About 8,600 (12%) showed an effect of 50% or more. This excerpt belongs to a sample that is enriched for strong results.

This test relates to Plasmodium berghei. The test can be described thus: Screen against P. berghei liver stage (PbLuc), transformed with Luciferase, at 10uM. In kind it is functional, HepG2. The note with it: tested at 10 uM.
Consider `O=C(N1CCOCC1)N1CCC(Nc2ccncn2)CC1`, for which the INHIBITION is recorded as 29.4%.
In the case of `CN(C)c1nccnc1C1CCN(C(=O)C2(C)CCCCN2C)CC1` (stereo not drawn), the INHIBITION is recorded as 28.6%.
With `Cc1cc(NC(=O)NCCC(=O)N2CCCc3ccccc32)no1`, the INHIBITION is 16.1%.
With `CSCCC1c2nc[nH]c2CCN1Cc1[nH]c2ccc(F)cc2c1C` (stereo not drawn), the INHIBITION is given as 17.9%.
For the compound `COc1nccc(N2CC[C@H](CO)[C@@H](O)C2)c1C#N`, the INHIBITION turned out to be -9.02%.
With `CC1c2ncc(COc3cccnc3)n2CCN1C(=O)C1=CCCCC1` (stereo not drawn), the INHIBITION is -6.23%.
Under `CC(C)N(CC(=O)Nc1cccc(C#N)c1)C1CC1` stands 54.8%; under `CC1=C(C(=O)N2CCCC(Cn3cc(CO)nn3)C2)OCCO1` (stereo not drawn), 13%; under `CCCn1ncc(CN2CCCC(C(=O)c3ccc(SC)cc3)C2)c1C` (stereo not drawn), 83.9%.
`CCNC(=O)N(C)C1CCCc2nc(C)sc21` (stereo not drawn): the INHIBITION came out at 64.9%.
Take `COC[C@@]12CCO[C@@H]1CCN(C(=O)COc1ccc(C)cc1)C2`: the INHIBITION worked out at -3.52%.
For the compound `COc1cc(CSc2nnc(N)n2C2CC2)ccc1SC`, the INHIBITION is on record as 0.348%.
On to `O=C1CCCN1Cc1nnn2c1CN(c1cccnc1)CCC2`, for which the INHIBITION was determined as 6.67%.
Take `O=C(NCC1(O)COCCN(Cc2cccc(O)c2)C1)c1cnccn1` (stereo not drawn): the INHIBITION is recorded as -25.3%.
`CO[C@H]1CCN(Cc2nccs2)C[C@@H]1Cc1ccccc1`: the INHIBITION is on record as 69.5%.
In the case of `CCS(=O)(=O)N1CCC2(CC1)CCn1c(-c3cnn(C)c3)cnc12`, the INHIBITION is on record as -65.4%.
`O=C(Cc1ccccc1F)N1CCN(Cc2noc(C3CC3)n2)CC1`: the INHIBITION was determined as 52.3%.
For the compound `CN(Cc1cccnc1)CC1(O)CCCN(CC(C)(C)C)C1=O` (stereo not drawn), the INHIBITION stood at 44.7%.
Turning to `c1cc2nccc(CC3CCCN(Cc4ncc[nH]4)CC3)c2cn1` (stereo not drawn), the INHIBITION is on record as 32.4%.
To `CC(O)CN1CCC(CNCc2ccccc2C(F)(F)F)CC1` (stereo not drawn) belongs 0.24%.
Turning to `Cn1ncc2c(=O)[nH]c(CN3CCCC3Cc3ccc(F)cc3)nc21` (stereo not drawn), the INHIBITION is reported as -5.07%.
To `Fc1ccc(CCN2CCC(c3nnc(-c4cccnc4)o3)CC2)cc1` belongs 35.3%.
Take `CC(C)=CCN1C[C@@H]2CC[C@H]1CN(C(=O)Cn1c(C)cc(C)nc1=O)C2`: the INHIBITION was -35%.
For `O=C(NCCNc1ccc(C(F)(F)F)cn1)c1ccc(Br)cc1`, the INHIBITION is given as -18%.
On to `Cc1c(C(=O)N2CCN(c3ccccn3)CC2)n(C)c2ccc(Cl)cc12`, for which the INHIBITION is 34%.
Regarding `CC(=O)Nc1ccc(SCC(O)COCc2ccccc2)cc1` (stereo not drawn), the INHIBITION was 16.6%.
To `CCN1CCN(c2ncc3c(=O)n(Cc4ccco4)ccc3n2)CC1` belongs 67.5%; to `O=C1COC2(CCN(Cc3ccncc3)CC2)CN1`, -55%; to `CN(C)C1CCN(C(=O)c2ccnn2-c2ccc3ccccn23)CC1`, 4.98%.
In the case of `Cc1ccccc1C1CCN(C(=O)CCNC(=O)C(C)(C)C)C1` (stereo not drawn), the INHIBITION is recorded as -66.4%.
For `CC(C)n1ccc2c(NC(=O)c3n[nH]c4c3CCC4)cccc21`, the INHIBITION was 76.9%.
For `NC(=O)CN1CCC(c2cccc(Oc3ccccc3)n2)CC1`, the INHIBITION turned out to be -11.4%.
In the case of `CN(C)c1cccc(C2CCN(C3COCC3O)CC2)n1` (stereo not drawn), the INHIBITION was 26.7%.
Consider `CN(C)c1ccc(NC(=O)NCc2ccccn2)cn1`, for which the INHIBITION was 13.9%.
Turning to `CCN(Cc1ccoc1)C(=O)NC1CCN(CC2CCCC2)CC1`, the INHIBITION was found to be 48.5%.
Under `C[C@@H]1CN(C2CCN(c3ccccc3F)CC2)C[C@]1(C)O` stands 47.9%.
With `CCN(CC)S(=O)(=O)N1CCCC1CC(=O)c1cccs1` (stereo not drawn), the INHIBITION is -2.74%.
On to `O=C1CN(C(=O)c2cccc(OCc3cscn3)c2)CCN1`, for which the INHIBITION is recorded as 61.5%.
For the compound `O=C(C1CC=CC1)N1CCc2c(COCc3ccncc3)cncc2C1`, the INHIBITION worked out at 6.8%.
On to `CC1CN(Cc2noc(C3CC3)n2)CCN1Cc1noc(C2CC2)n1` (stereo not drawn), for which the INHIBITION was 33.8%.
Turning to `COCC1N(C(=O)Nc2ccccc2)C2CCC1(O)CC2` (stereo not drawn), the INHIBITION came to 8.61%.
To `CCN1CCN(Cc2coc(-c3cccc(F)c3)n2)CC1` belongs 65.2%.
As to `CO[C@H]1CCN(Cc2c(C)noc2C)[C@@H]2CN(Cc3ccncc3)C[C@H]12`, the INHIBITION amounted to 12.6%.
For `COc1ccccc1CNC(=O)C(C)N1CC(n2nc(C)cc2C)C1` (stereo not drawn), the INHIBITION was 6.27%.
Consider `CNC(=O)[C@@H]1C[C@@H](n2cc(-c3ccc(Cl)cc3)nn2)CN1`, for which the INHIBITION turned out to be 43.9%.
To `Cc1cc(C)n(-c2ccc(CNCc3ccc(F)c(F)c3)cn2)n1` belongs 13.05%; to `O=C(NCc1ccccn1)[C@H]1COC[C@H]2CN(c3ncccn3)C[C@H]21`, 41%.
Turning to `COC(=O)C(C)(C)NC(=O)C1CC(=O)N(C)C1` (stereo not drawn), the INHIBITION is recorded as 35.1%.
As to `Cc1ccc(C2(O)CCN(C(=O)c3cccc(S(C)(=O)=O)c3)CC2)nc1`, the INHIBITION is on record as -6.09%.
For the compound `CCc1nc(C)c(CN2CCOC(CCCC(C)C)C2)[nH]1` (stereo not drawn), the INHIBITION is 68.9%.
For the compound `CS(=O)(=O)CCC(=O)Nc1ccsc1`, the INHIBITION was -120%.
Take `COc1ccnc(N2CCN(C(C)c3nc(C)no3)CC2)n1` (stereo not drawn): the INHIBITION stood at 22.6%.
To `CN(C)C(=O)N1CC[C@]2(O)CCN(C(=O)c3ccc(C#N)nc3)C[C@@H]2C1` belongs 42.4%; to `NC(=O)CSc1ccccc1NC(=O)C1CCCCC1`, 21.1%.
Under `CCN(CC)CCn1cc(NC2CCN(C(C)(C)C)CC2)cn1` stands -13.1%; under `Cc1csc(CCCNC(C)CC(=O)Nc2ccc(F)cc2)n1` (stereo not drawn), 40%.
In the case of `CC(=O)N1CCc2c(nc(N(C)C)nc2NCCc2cccs2)C1`, the INHIBITION was 63.8%.
With `COc1ccc(NC(=O)N2CCN(CCSc3ccccc3)CC2)cc1`, the INHIBITION was -28.15%.
In the case of `CCN(CC)C(=O)c1ccc(Cl)c(NC(=O)c2csnn2)c1`, the INHIBITION was 28.5%.
Turning to `CC(C)Cc1noc(CN2CCOCC2)n1`, the INHIBITION worked out at 1.48%.
As for `CCN(CC)S(=O)(=O)c1ccc(C(F)(F)F)cc1C#N`, the INHIBITION is reported as 27.6%.
Regarding `COC[C@]12COC[C@H]1CN(Cc1ccc3c(c1)OCO3)C2`, the INHIBITION is listed as 35.8%.
As for `Clc1ccc(C2(CNC3=NCCN3)CCCC2)cc1`, the INHIBITION is 68.2%.
As to `CN(C)C(=O)COc1ccccc1CN1CCOC2(CCCC2)C1`, the INHIBITION was 7.58%.
As to `CN(CC1(CO)CCC1)c1nc2c(c(=O)[nH]1)Cc1ccccc1OC2`, the INHIBITION stood at 57.8%.
On to `CC(CC(=O)Nc1ncn(CC(=O)N2CCCCCC2)n1)C1CC1` (stereo not drawn), for which the INHIBITION is on record as -28.8%.
Consider `COc1ccc(CNC(=O)N2CCOCC2C2CC2)c(C)c1` (stereo not drawn), for which the INHIBITION was 17.4%.
To `c1cnc(N2CC[C@@H]3CN(Cc4ccncc4)CCO[C@@H]3C2)nc1` belongs -33%; to `O=C(O)[C@]12CCCN(C3CCOC3)C[C@H]1CN(c1ncccn1)C2` (stereo partly drawn), 31.2%.
For `CCN1CCC(CC(=O)NCCc2nc(C)c(Cl)s2)CC1`, the INHIBITION came out at 13%.
In the case of `O=C(NCCn1cccc1)C1CCCOC1` (stereo not drawn), the INHIBITION is 39.8%.
For the compound `O=C(COC1CCCCC1)NS(=O)(=O)c1ccc2c(c1)OCCCO2`, the INHIBITION is 10%.
Consider `Cn1nccc1CNS(=O)(=O)c1cc(F)ccc1Br`, for which the INHIBITION was determined as 6.02%.
To `Cc1ccc2c(n1)N(CCN(C)C)CCN(Cc1c(C)noc1C)C2` belongs 42.6%; to `O=C(CC1CCN(c2cccnn2)CC1)Nc1cccnc1`, 21.1%.
With `O=C(NC1CCN(C2CC2)CC1)c1cc(Cl)ccc1-n1cnnn1`, the INHIBITION is listed as 62.8%.
Turning to `COc1ccc(C)cc1CN(CC(N)=O)C(C)C`, the INHIBITION is listed as -4.63%.
For the compound `CCOC(=O)c1c(NC(=O)CN2CCN(C(C)=O)CC2)sc(C)c1C`, the INHIBITION came out at -13.5%.
As to `COc1cccc(CN(C)Cc2ccccc2C#N)c1OC`, the INHIBITION is 4.48%.
With `Cc1nc(CN2CCCN(C(=O)CCc3ccco3)CC2)cs1`, the INHIBITION was 12.7%.
As to `Cc1cnc(CN2CCCC2c2cnn(C)c2)cn1` (stereo not drawn), the INHIBITION was determined as -11.4%.
On to `COc1cccc(C(=O)NC(C)CCN2CCOCC2)c1F` (stereo not drawn), for which the INHIBITION was 34.1%.
As for `COCCn1cnnc1C1CCCN(C(C)C)C1` (stereo not drawn), the INHIBITION is on record as -16.5%.
`CN1CCC2(CC1)C(=O)N(c1cccnc1)c1ccc(F)cc12`: the INHIBITION is -45.8%.
`CCC(O)CN1CCN(C(=O)C2(c3ccc(C)c(OC)c3)CC2)CC1` (stereo not drawn): the INHIBITION is -6.34%.
Under `CCC(CC)NCC(c1ccccn1)N1CCOCC1` (stereo not drawn) stands 65.6%; under `CCn1nc(CC(C)C)cc1C(=O)NCCS(=O)(=O)N(C)C`, 7.25%; under `O=C(c1ccsc1)N1CCN2C[C@H](OCc3cccnc3)C[C@H]2C1`, 21.6%.
Consider `Cn1nccc1-c1ccc2nc(C3CCN(CC4CC4)CC3)nn2c1`, for which the INHIBITION is listed as 38.2%.
As to `COCc1nc(C(=O)N2CCCC(n3ccnc3C)C2)cs1` (stereo not drawn), the INHIBITION amounted to -23.9%.
Consider `CN1CCN(C(=O)c2[nH]nnc2Nc2ccccc2F)CC1`, for which the INHIBITION is reported as 5.18%.
Turning to `Cc1ccc(NCc2ccccc2C#N)cc1-n1cnnn1`, the INHIBITION stood at 10.6%.
In the case of `CNCC[C@H]1CC(C)(C)Oc2ccc(OCC3CC3)cc21`, the INHIBITION turned out to be 42.6%.
On to `CC(C)Oc1cccc(F)c1C(C(=O)O)N(C)Cc1ccon1` (stereo not drawn), for which the INHIBITION was determined as 71.2%.
For the compound `Cc1csc(NC(=O)C2(C)CN(C)CCO2)n1` (stereo not drawn), the INHIBITION is 12.235%.
In the case of `COCCNC(=O)c1cc2c(nc1O)CC(c1cccs1)CC2=O` (stereo not drawn), the INHIBITION is on record as 55.2%.
Turning to `CCCc1nc(CN2CCN(Cc3noc(CCC)n3)CC2)no1`, the INHIBITION is reported as 17.7%.
For the compound `CC[C@H](C)[C@H](NC(=O)Cn1ccc2ccc(F)cc21)C(=O)OC`, the INHIBITION is -24.6%.
`CN(Cc1ccc2c(c1)OCO2)C(=O)Cn1cccnc1=O`: the INHIBITION was found to be 44.1%.
To `CN(C)CCCn1cnc2cc(NC(=O)c3n[nH]c4c3CCC4)ccc21` belongs 10.1%; to `COCC[C@]1(O)CCN(C2CCN(C(=O)C3CCC3)CC2)C[C@H]1C`, 36.4%.
Consider `CCOc1c(F)cccc1C(=O)N(c1cccnc1)C(C)C`, for which the INHIBITION was 55.1%.
For `CN(C)C(=O)Cn1cc(C(=O)NCCc2ccc(Cl)cc2Cl)nn1`, the INHIBITION is on record as -27.8%.
For the compound `Cc1nn(C)cc1-c1cc(C(F)F)n2nc(CCC(=O)O)nc2n1`, the INHIBITION was 21.9%.
To `NC(=O)CS(=O)(=O)Cc1cc(Cl)c2c(c1)OCCCO2` belongs -125%.
To `FC(F)(F)c1cc(C2CCCN(c3ncccn3)C2)n2ccnc2n1` (stereo not drawn) belongs 7.43%; to `COc1ccc(C(=O)N2CCCC2c2noc(C(C)C)n2)nn1` (stereo not drawn), 12.255%.
In the case of `Cc1cnn(CCNCc2csc(-c3ccco3)n2)c1`, the INHIBITION was determined as -4.9%.
